The nature of experiment [1]: NCI Yeast Anticancer Drug Screen. Data for the rad50 strain (AID 155).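 Further: 0% = growth of vehicle-only cultures of the same strain.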 The settings on record: S. cerevisiae rad50 strain growth inhibition, stronger effect = higher value. A digest of the protocol: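 DNA repair mutant yeast, compound exposure, growth read-out; inhibition is taken relative to vehicle.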
Experiment [2] is described as follows: NCI Yeast Anticancer Drug Screen. Data for the mec2-1 strain (AID 157). The settings on record: S. cerevisiae mec2-1 strain, stronger effect = higher value. In outline: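 Using mec2-1 yeast: add compound, measure growth, express inhibition versus vehicle-treated cultures.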
Experiment [3] is described as follows: NCI Yeast Anticancer Drug Screen. Data for the sgs1 mgt1 strain (AID 161).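 Further: 0% = growth of cultures given vehicle only.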 The settings on record: S. cerevisiae sgs1 mgt1 strain, stronger effect = higher value. A digest of the protocol: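 Percent growth inhibition was derived by comparing compound-exposed mutant yeast with vehicle-exposed cultures. The strain carries alterations in DNA damage repair.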
Experiment [4] is described as follows: NCI Yeast Anticancer Drug Screen. Data for the cln2 rad14 strain (AID 165).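 Further: 0% = growth equal to vehicle treated cultures.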 The settings on record: S. cerevisiae cln2 rad14 strain, stronger effect = higher value. A digest of the protocol: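 Yeast strain cln2 rad14, bearing defects in cell cycle control and DNA repair, serves as the test system; values reflect growth inhibition compared with vehicle.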
Experiment [5] is described as follows: NCI Yeast Anticancer Drug Screen. Data for the bub3 strain (AID 167). The note with it: S. cerevisiae bub3 mutant strain, stronger effect = higher value. In outline:
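In this screen, a yeast mutant lacking normal mitotic checkpoint function is challenged with compound. Relative growth versus vehicle gives the inhibition value.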

Experiment [6] is described as follows: NCI Yeast Anticancer Drug Screen. Data for the mlh1 rad18 strain (AID 175). The note with it: S. cerevisiae mlh1 rad18 strain growth inhibition, stronger effect = higher value. A digest of the protocol:
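Steps: expose repair-defective yeast to compound; measure growth; express inhibition against vehicle-treated controls.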

The mark [7] stands for this setting: at 5.0 µM (retest, dose inferred, filed as 0.5).
Setting [8] is: at 50.0 µM (retest, dose inferred, filed as 5.0).

Each structure is given as a SMILES string. Compounds without any hit were thinned out: in the full panel of roughly 79,000, 15% have a hit. Unmarked numbers belong to inactive results. Active and inactive are the calls of the source. No stated cut-off is given here; in the data, active means growth inhibition above about 70%; inactive means the rest.

In the case of `C/C(=N\NC(=S)N1CCN(c2ccccn2)CC1)c1ccccn1`, the growth inhibition in experiment [1] (setting [7]) is 46%; in experiment [1] (setting [8]), 99% (active); in experiment [1] (at 50.0 µM), 87.7% (active); in experiment [2] (setting [7]) it was 35%; in experiment [2] (setting [8]), 100% (active); in experiment [2] (at 50.0 µM), 90.2% (active). In addition, the growth inhibition is 35% in experiment [3] (setting [7]); 99% (active) in experiment [3] (setting [8]); 89.8% (active) in experiment [3] (at 50.0 µM); 21% in experiment [4] (setting [7]); 98% (active) in experiment [4] (setting [8]); 83.2% (active) in experiment [4] (at 50.0 µM). In addition, the growth inhibition was 63% in experiment [5] (setting [7]); 100% (active) in experiment [5] (setting [8]); 90.1% (active) in experiment [5] (at 50.0 µM); 58% in experiment [6] (setting [7]); 99% (active) in experiment [6] (setting [8]); 88.3% (active) in experiment [6] (at 50.0 µM).

In the case of `CC(C)CCCCCCCCCCCCC(=O)NCC(=O)NC1C(C)OC(Nc2ncnc3nc[nH]c23)C(O)C1O` (stereo not given), the growth inhibition in experiment [1] (setting [7]) is 22%; in experiment [1] (setting [8]), 22%; in experiment [1] (at 50.0 µM) it was 29.1%; in experiment [2] (setting [7]) it was 54%; in experiment [2] (setting [8]) it was 32%; in experiment [2] (at 50.0 µM), 9.55%. For the same compound, the growth inhibition in experiment [3] (setting [7]) was 43%; in experiment [3] (setting [8]) it was 45%; in experiment [3] (at 50.0 µM) it was 34.5%; in experiment [4] (setting [7]) it was 5%; in experiment [4] (setting [8]), 10%; in experiment [4] (at 50.0 µM) it was 2.2%. Besides, the growth inhibition in experiment [5] (setting [7]) was 58%; in experiment [5] (setting [8]) it was 23%; in experiment [5] (at 50.0 µM) it was 77.1% (active); in experiment [6] (setting [7]) it was 52%; in experiment [6] (setting [8]), 35%; in experiment [6] (at 50.0 µM) it was 19.4%.

Turning to `COc1cc2oc(-c3ccc(O)cc3O)c(CC=C(C)C)c(=O)c2c(O)c1/C=C/C(C)C`, the growth inhibition in experiment [1] (setting [7]) is 17%; in experiment [1] (setting [8]), 97% (active); in experiment [1] (at 50.0 µM), 89.5% (active); in experiment [2] (setting [7]) it was 8%; in experiment [2] (setting [8]) it was 98% (active); in experiment [2] (at 50.0 µM), 90.7% (active). Also, the growth inhibition in experiment [3] (setting [7]) was 10%; in experiment [3] (setting [8]) it was 97% (active); in experiment [3] (at 50.0 µM), 91% (active); in experiment [4] (setting [7]), 24%; in experiment [4] (setting [8]), 98% (active); in experiment [4] (at 50.0 µM), 88.8% (active). The growth inhibition in experiment [5] (setting [7]) was 11%; in experiment [5] (setting [8]), 97% (active); in experiment [5] (at 50.0 µM), 88.8% (active); in experiment [6] (setting [7]) it was 9%; in experiment [6] (setting [8]) it was 97% (active); in experiment [6] (at 50.0 µM), 90.3% (active).

`C#CCNCc1ccccc1`: the growth inhibition in experiment [1] (setting [7]) was 18%; in experiment [1] (setting [8]) it was 63%; in experiment [1] (at 50.0 µM) it was 66.8%; in experiment [2] (setting [7]), 18%; in experiment [2] (setting [8]) it was 47%; in experiment [2] (at 50.0 µM), 35.5%. For the same compound, the growth inhibition was 11% in experiment [3] (setting [7]); 63% in experiment [3] (setting [8]); 89% (active) in experiment [3] (at 50.0 µM); 0% in experiment [4] (setting [7]); 32% in experiment [4] (setting [8]); 29.4% in experiment [4] (at 50.0 µM). The growth inhibition in experiment [5] (setting [7]) is 5%; in experiment [5] (setting [8]) it was 78% (active); in experiment [5] (at 50.0 µM), 76.8% (active); in experiment [6] (setting [7]), -4%; in experiment [6] (setting [8]), 49%; in experiment [6] (at 50.0 µM) it was 58.8%.

In the case of `COc1ccc(OC)c(N=Nc2c(C)[nH]n(C(N)=S)c2=O)c1`, the growth inhibition in experiment [1] (setting [7]) is -6%; in experiment [1] (setting [8]), 47%; in experiment [1] (at 50.0 µM), 79.3% (active); in experiment [2] (setting [7]), -3%; in experiment [2] (setting [8]) it was 34%; in experiment [2] (at 50.0 µM) it was 19%. Also, the growth inhibition was 7% in experiment [3] (setting [7]); 34% in experiment [3] (setting [8]); 80.7% (active) in experiment [3] (at 50.0 µM); -2% in experiment [4] (setting [7]); 27% in experiment [4] (setting [8]); 10.6% in experiment [4] (at 50.0 µM). Moreover, the growth inhibition in experiment [5] (setting [7]) is -14%; in experiment [5] (setting [8]) it was 26%; in experiment [5] (at 50.0 µM) it was 42.1%; in experiment [6] (setting [7]) it was 11%; in experiment [6] (setting [8]), 25%; in experiment [6] (at 50.0 µM) it was 66.7%.

As to `N#CC(C#N)=C(c1ccccc1)c1ccccc1`, the growth inhibition is -8% in experiment [1] (setting [7]); 99% (active) in experiment [1] (setting [8]); 97.4% (active) in experiment [1] (at 50.0 µM); 13% in experiment [2] (setting [7]); 100% (active) in experiment [2] (setting [8]); 99.5% (active) in experiment [2] (at 50.0 µM). For the same compound, the growth inhibition in experiment [3] (setting [7]) is 18%; in experiment [3] (setting [8]), 99% (active); in experiment [3] (at 50.0 µM), 99.4% (active); in experiment [4] (setting [7]), -33%; in experiment [4] (setting [8]), 99% (active); in experiment [4] (at 50.0 µM), 99.5% (active). The growth inhibition in experiment [5] (setting [7]) is -6%; in experiment [5] (setting [8]), 100% (active); in experiment [5] (at 50.0 µM), 99.3% (active); in experiment [6] (setting [7]), -4%; in experiment [6] (setting [8]), 100% (active); in experiment [6] (at 50.0 µM), 99.4% (active).

In the case of `N#CC(C#N)=C1CCC(CC2CCCCC2)CC1` (stereo not given), the growth inhibition in experiment [1] (setting [7]) was -117%; in experiment [1] (setting [8]), 96% (active); in experiment [1] (at 50.0 µM), 98.6% (active); in experiment [2] (setting [7]), -49%; in experiment [2] (setting [8]), 96% (active); in experiment [2] (at 50.0 µM), 98.6% (active). Moreover, the growth inhibition was -60% in experiment [3] (setting [7]); 96% (active) in experiment [3] (setting [8]); 98% (active) in experiment [3] (at 50.0 µM); -56% in experiment [4] (setting [7]); 97% (active) in experiment [4] (setting [8]); 98.5% (active) in experiment [4] (at 50.0 µM). The growth inhibition in experiment [5] (setting [7]) was -58%; in experiment [5] (setting [8]), 97% (active); in experiment [5] (at 50.0 µM), 98% (active); in experiment [6] (setting [7]), -92%; in experiment [6] (setting [8]) it was 96% (active); in experiment [6] (at 50.0 µM), 98.5% (active).

Turning to `O=C(CCN1CCCC1)c1ccc(Oc2ccc(F)cc2)cc1`, the growth inhibition is 28% in experiment [1] (setting [7]); 50% in experiment [1] (setting [8]); 69.8% in experiment [1] (at 50.0 µM); 20% in experiment [2] (setting [7]); 48% in experiment [2] (setting [8]); 11.7% in experiment [2] (at 50.0 µM). For the same compound, the growth inhibition in experiment [3] (setting [7]) is 31%; in experiment [3] (setting [8]), 60%; in experiment [3] (at 50.0 µM), 47.2%; in experiment [4] (setting [7]) it was 34%; in experiment [4] (setting [8]), 68%; in experiment [4] (at 50.0 µM), 54.7%. Also, the growth inhibition was 31% in experiment [5] (setting [7]); 72% (active) in experiment [5] (setting [8]); 49.4% in experiment [5] (at 50.0 µM); 30% in experiment [6] (setting [7]); 56% in experiment [6] (setting [8]); 63.4% in experiment [6] (at 50.0 µM).

Turning to `O=C(CC(=O)c1ccccc1)CC1(O)CCCCC1`, the growth inhibition in experiment [1] (setting [7]) was 22%; in experiment [1] (setting [8]) it was 42%; in experiment [1] (at 50.0 µM), 61.1%; in experiment [2] (setting [7]), 2%; in experiment [2] (setting [8]), 16%; in experiment [2] (at 50.0 µM), 78.9% (active). Moreover, the growth inhibition is 4% in experiment [3] (setting [7]); 34% in experiment [3] (setting [8]); 79.9% (active) in experiment [3] (at 50.0 µM); -9% in experiment [4] (setting [7]); 14% in experiment [4] (setting [8]); 50.4% in experiment [4] (at 50.0 µM). The growth inhibition is 15% in experiment [5] (setting [7]); 86% (active) in experiment [5] (setting [8]); 96% (active) in experiment [5] (at 50.0 µM); 6% in experiment [6] (setting [7]); 29% in experiment [6] (setting [8]); 89.1% (active) in experiment [6] (at 50.0 µM).

Take `CCCCCCCCCCCCOC(=O)C[n+]1cccc(C(=O)Nc2ccc(Cl)cc2)c1`: the growth inhibition was 76% (active) in experiment [1] (setting [7]); 98% (active) in experiment [1] (setting [8]); 98.8% (active) in experiment [1] (at 50.0 µM); 56% in experiment [2] (setting [7]); 99% (active) in experiment [2] (setting [8]); 99.2% (active) in experiment [2] (at 50.0 µM). The growth inhibition was 60% in experiment [3] (setting [7]); 98% (active) in experiment [3] (setting [8]); 99% (active) in experiment [3] (at 50.0 µM); 53% in experiment [4] (setting [7]); 99% (active) in experiment [4] (setting [8]); 100% (active) in experiment [4] (at 50.0 µM). Also, the growth inhibition in experiment [5] (setting [7]) was 85% (active); in experiment [5] (setting [8]) it was 99% (active); in experiment [5] (at 50.0 µM), 98.8% (active); in experiment [6] (setting [7]), 88% (active); in experiment [6] (setting [8]) it was 99% (active); in experiment [6] (at 50.0 µM) it was 98.4% (active).

Source of the values: PubChem BioAssay (NCI).
